Consider 15 molecules from PubChem BioAssay (NCATS).

A short description of assay [1]: qHTS profiling for inhibitors of Plasmodium falciparum proliferation (AID 504749). Further: nearly all actives have a fitted effect of over 60% in size.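 On activity, negative = inhibition: 0% = DMSO vehicle and full inhibition = artemisinin control.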 The note with it: P. falciparum in erythrocytes, SYBR Green DNA, 72 h. The gist of the method:
(§1)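 SYBR Green fluorescence of parasite DNA, read after lysis and overnight dark incubation, measured growth over 72 h in erythrocyte culture at 0.3% parasitemia and 2.5% hematocrit. Data normalised to DMSO and 0.29 uM artemisinin, with plate-drift correction.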
In general terms: Quantitative high-throughput screening tests each substance at several concentrations.

Assay [2] concerns 3D7. The description is as above. The following applies: P. falciparum in erythrocytes, SYBR Green DNA, 72 h; series mostly up to 28.7 µM. The gist of the method:
as §1

In assay [3] the test system is AA1029. The description is as above. The following applies: P. falciparum in erythrocytes, SYBR Green DNA, 72 h; series mostly up to 28.7 µM. The method in brief:
as §1

Assay [4] concerns AS120. Described as above. The following applies: P. falciparum in erythrocytes, SYBR Green DNA, 72 h; series mostly up to 28.7 µM. The method in brief:
as §1

Assay [5] concerns ATS189. Described as above. The following applies: P. falciparum in erythrocytes, SYBR Green DNA, 72 h; series mostly up to 28.7 µM. The gist of the method: as §1
Assay [6] concerns ATS95. The description is as above. The following applies: P. falciparum in erythrocytes, SYBR Green DNA, 72 h; series mostly up to 28.7 µM. The gist of the method: as §1
Assay [7] deals with C2A. The assay is described as above. The following applies: P. falciparum in erythrocytes, SYBR Green DNA, 72 h; series mostly up to 28.7 µM. The gist of the method:
as §1

For assay [8], the system named is CP185. The description is as above. The following applies: P. falciparum in erythrocytes, SYBR Green DNA, 72 h; series mostly up to 28.7 µM. The gist of the method:
as §1

For assay [9], the system named is CP191. The description is as above. The following applies: P. falciparum in erythrocytes, SYBR Green DNA, 72 h; series mostly up to 28.7 µM. The gist of the method:
as §1

Assay [10] concerns CP192. The description is as above. The following applies: P. falciparum in erythrocytes, SYBR Green DNA, 72 h; series mostly up to 28.7 µM. The gist of the method:
as §1

The test system of assay [11] is CP194. The assay is described as above. The following applies: P. falciparum in erythrocytes, SYBR Green DNA, 72 h; series mostly up to 28.7 µM. The gist of the method:
as §1

In assay [12] the test system is CP201. Described as above. The following applies: P. falciparum in erythrocytes, SYBR Green DNA, 72 h; series mostly up to 28.7 µM. The gist of the method: as §1
Assay [13] relates to CP203. The assay is described as above. The following applies: P. falciparum in erythrocytes, SYBR Green DNA, 72 h; series mostly up to 28.7 µM. The method in brief:
as §1

For assay [14], the system named is CP211. The assay is described as above. The note with it: P. falciparum in erythrocytes, SYBR Green DNA, 72 h; series mostly up to 28.7 µM. The method in brief:
as §1

For assay [15], the system named is CP215. The description is as above. The following applies: P. falciparum in erythrocytes, SYBR Green DNA, 72 h; series mostly up to 28.7 µM. The gist of the method:
as §1

Assay [16] has as its system CP217. Described as above. The following applies: P. falciparum in erythrocytes, SYBR Green DNA, 72 h; series mostly up to 28.7 µM. The method in brief:
as §1

Assay [17] deals with CP237. The description is as above. The following applies: P. falciparum in erythrocytes, SYBR Green DNA, 72 h; series mostly up to 28.7 µM. The method in brief:
as §1

In assay [18] the test system is CP238. The description is as above. The following applies: P. falciparum in erythrocytes, SYBR Green DNA, 72 h; series mostly up to 28.7 µM. The gist of the method:
as §1

Assay [19] has as its system 7G8. The description is as above. The following applies: P. falciparum in erythrocytes, SYBR Green DNA, 72 h; series mostly up to 28.7 µM. The gist of the method: as §1
Where [20] appears, read: at 28.7 µM (top of the series), parasite line A.
The mark [21] stands for this setting: at 28.7 µM (top of the series), parasite line B.
Where [22] appears, read: at 12.8 µM (top of the series), parasite line A.
The mark [23] stands for this setting: at 12.8 µM (top of the series), parasite line B.

Inconclusive results are not listed. Values without a mark were called inactive. The source made the active and inactive calls. The call rests on the fitted dose curve; in most records, active means well fitted inhibition curve with a large enough effect; inconclusive means small, poorly fitted or top-dose-only effect; inactive means flat fitted curve, though single readings scatter.
Potency means the concentration at half of the fitted maximal effect.

Turning to `C=C[C@@]1(C)CC(=O)[C@]2(O)[C@@]3(C)[C@@H](O)CCC(C)(C)[C@@H]3[C@H](O)[C@H](OC(C)=O)[C@@]2(C)O1`, the activity, negative = inhibition in [1] (setting [20]) was -7.28%; in assay [1] (setting [21]) it was 2.74%. The Potency result in assay [2], in assay [3], in assay [4], in [5], in [6] and in [7] was “inactive” throughout. Moreover, the Potency result in [8], in assay [9], in assay [10], in assay [11], in [12] and in assay [13] was “inactive” each time. Also, the Potency result in assay [14], in [15], in assay [16], in assay [17] and in assay [18] was “inactive” each time.
With `CCN(CC)CCOC(=O)C1(c2ccccc2)CCCC1`, the activity, negative = inhibition in [1] (setting [20]) is -50.7%; in assay [1] (setting [21]), -32%. In addition, the Potency in assay [3] is 0.01 µM (active); in assay [8], 11.2 µM (active); in [13], 10.7 µM (active); in assay [17] it was 2.82 µM (active). Further, the Potency result in assay [4], in [5], in assay [6], in assay [7], in assay [9] and in [10] was “inactive” throughout. Further, the Potency entry in assay [16] and in assay [18] was “inactive” throughout.
In the case of `CCCCC(CC)COC(=O)/C=C/c1ccc(OC)cc1` (centres undefined), the activity, negative = inhibition is 10.4% in assay [1] (setting [20]) and 11.8% in assay [1] (setting [21]). For the same molecule, the Potency result in [2], in [3], in assay [4], in [5], in assay [6] and in [7] was “inactive” in each case. Further, the Potency entry in assay [8], in assay [9], in assay [10], in [11], in assay [12] and in [13] was “inactive” throughout. For the same molecule, the Potency entry in [14], in assay [15], in assay [16], in assay [17] and in assay [18] was “inactive” each time.
Regarding `COc1ccc2c(c1)c1c3n2CCN(C)C3=NCC1`, the figures for the activity, negative = inhibition in assay [1] (setting [20]) and in assay [1] (setting [21]) were -3.91% and 11.3%, respectively. Also, the Potency result in assay [2], in assay [3], in assay [4], in assay [5], in [6] and in assay [7] was “inactive” throughout. Also, the Potency result in [8], in [9], in assay [10], in assay [11], in [12] and in assay [13] was “inactive” throughout. In addition, the Potency result in assay [14], in assay [15], in [16] and in assay [18] was “inactive” throughout.
Regarding `CCCCc1cc2ccccc2c(OCCN(C)C)n1`, the activity, negative = inhibition in assay [1] (setting [22]) is 8.06%; in assay [1] (setting [23]), 4.66%. In addition, the Potency entry in [2], in assay [3], in [4], in assay [5], in assay [6] and in assay [7] was “inactive” each time. The Potency entry in [8], in [9], in assay [10], in assay [11], in assay [12] and in assay [13] was “inactive” throughout. For the same molecule, the Potency entry in [14], in assay [16] and in assay [18] was “inactive” each time.
Take `NCCNc1cccc2ccccc12`: the activity, negative = inhibition in [1] (setting [20]) is -9.01%; in assay [1] (setting [21]) it was 2.1%. For the same molecule, the Potency entry in assay [2], in assay [3], in [4], in [5], in assay [6] and in assay [7] was “inactive” throughout. Moreover, the Potency entry in assay [8], in assay [9], in assay [10], in assay [11], in assay [12] and in [13] was “inactive” throughout. In addition, the Potency result in assay [14], in [15], in assay [16] and in assay [18] was “inactive” in each case.
Take `COc1ccc(CN(CCN(C)C)c2ncccn2)cc1`: the activity, negative = inhibition was 12.9% in assay [1] (setting [20]) and 5.48% in assay [1] (setting [21]). Moreover, the Potency entry in [2], in [3], in assay [4], in [5], in assay [6] and in [7] was “inactive” throughout. Besides, the Potency result in assay [8], in assay [9], in assay [10], in assay [11], in [12] and in [14] was “inactive” each time. Besides, the Potency entry in assay [15], in assay [16] and in assay [18] was “inactive” throughout. Moreover, the Potency in assay [17] was 7.08 µM (active).
On to `CCCCNc1ccc(C(=O)OCCOCCOCCOCCOCCOCCOCCOCCOCCOC)cc1`, for which the activity, negative = inhibition in [1] (setting [22]) is -21.5%; in assay [1] (setting [23]), -9.92%. For the same molecule, the Potency result in assay [2], in assay [3], in [4], in assay [5], in assay [6] and in [7] was “inactive” in each case. For the same molecule, the Potency entry in assay [8], in [9], in [10], in assay [11], in assay [12] and in [13] was “inactive” throughout. The Potency result in assay [14], in assay [15], in [16], in [17] and in assay [18] was “inactive” each time.
Consider `CCN(CC)CCOc1ccccc1C(=O)CCc1ccccc1`, for which the activity, negative = inhibition in [1] (setting [20]) is 2.97%; in assay [1] (setting [21]) it was -13.2%. Further, the Potency result in assay [2], in assay [7], in assay [9] and in assay [10] was “inactive” throughout.
On to `CCOCCn1c(N2CCCN(C)CC2)nc2ccccc21`, for which the activity, negative = inhibition was 7.9% in [1] (setting [20]) and 8.28% in assay [1] (setting [21]). For the same molecule, the Potency entry in assay [2], in assay [4], in [6], in [7], in [8] and in assay [9] was “inactive” each time. Also, the Potency entry in [10], in assay [12], in [14], in assay [15], in assay [16] and in assay [18] was “inactive” each time. Also, the Potency in [17] is 11.2 µM (active).
For the molecule `CN(C)CCN1C(=O)c2ccccc2N(C)c2ccccc21`, the activity, negative = inhibition in assay [1] (setting [20]) was -2.77%; in assay [1] (setting [21]) it was 8.88%. Further, the Potency entry in [2], in [7] and in [15] was “inactive” throughout. Moreover, the Potency in assay [17] is 3.98 µM (active).
For the molecule `C=CCN1CCc2nc(N)sc2CC1`, the activity, negative = inhibition in [1] (setting [20]) was -6.7%; in assay [1] (setting [21]) it was 2.41%. Moreover, the Potency entry in assay [2], in [3], in assay [4], in assay [5], in [6] and in assay [7] was “inactive” throughout. For the same molecule, the Potency entry in assay [8], in assay [9], in assay [10], in assay [11], in assay [12] and in [13] was “inactive” throughout. Further, the Potency entry in assay [14], in assay [15], in assay [16], in [17] and in assay [18] was “inactive” throughout.
For `COc1ccc(C(Cl)=C(c2ccc(OC)cc2)c2ccc(OC)cc2)cc1`, the Potency is 3.98 µM (active) in [1] (parasite line A); 3.98 µM (active) in assay [1] (parasite line B); 6.31 µM (active) in assay [3]; 3.55 µM (active) in [4]; 2.82 µM (active) in [5]; 11.2 µM (active) in [6]. Moreover, the Potency in assay [7] was 3.98 µM (active); in assay [9], 12.6 µM (active); in [16], 11.2 µM (active); in assay [18] it was 10 µM (active). In addition, the Potency entry in [10], in [11], in assay [12], in assay [13], in assay [14] and in assay [15] was “inactive” each time.
As for `CN(C)C(=O)Nc1ccc(Cl)c(Cl)c1`, the activity, negative = inhibition was -1.54% in assay [1] (setting [20]) and -6.86% in assay [1] (setting [21]). The Potency entry in assay [5], in [6], in assay [8] and in assay [10] was “inactive” in each case.
As for `O=C(CCN1CCN2CCCC2C1)N1c2ccccc2Sc2ccc(Cl)cc21` (centres undefined), the activity, negative = inhibition is -26.8% in [1] (setting [20]) and -9.82% in assay [1] (setting [21]). Besides, the Potency in [19] is 8.91 µM (active). The Potency result in [8], in assay [10], in assay [11], in assay [12], in assay [13] and in assay [14] was “inactive” each time.
